Experimental data: PubChem BioAssay AID460 (PCMD, 2006)
Hit rate of the full screen: of about 58,000 compounds, about 100 (0.17%) were called active. Shown is part of a subset that was picked to be rich in actives. A number with no mark means an inactive call. Cut-off read from the data, not from the text of the source: active = inhibition above about 45%; inactive = the rest.

The compounds below were run against Procathepsin L (Homo sapiens) (UniProt P07711) (assay: inhibitors of human cathepsin L, biochemical (AID 460;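 note: 0% = enzyme with no compound and 100% = no enzyme blank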)). Details: purified cathepsin L, fluorogenic substrate, fluorescence; stronger effect = higher value;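 tested at 10 µM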.
Sequence of Procathepsin L (Homo sapiens) (P07711 114-288 limits assumed): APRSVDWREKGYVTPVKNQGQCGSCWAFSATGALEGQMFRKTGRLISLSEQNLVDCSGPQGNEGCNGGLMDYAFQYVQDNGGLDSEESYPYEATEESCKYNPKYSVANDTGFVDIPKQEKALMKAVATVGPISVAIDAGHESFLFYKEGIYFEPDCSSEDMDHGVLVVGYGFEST
Sequence of Procathepsin L (Homo sapiens) (P07711 292-333 limits assumed): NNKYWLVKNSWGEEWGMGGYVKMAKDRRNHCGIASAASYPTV

| SMILES | inhibition |
| --- | --- |
| CC(C)n1c(C(O)c2ccccc2)nc2ccccc21 (stereo not given) | 2.15% |
| CCCCCCC(=O)N(O)C1CC(=O)N(c2ccccc2)C1=O (stereo not given) | -5.53% |
| CCOC(=O)c1ccc(NC(=O)CSc2nnc(COc3ccccc3OC)n2C)cc1 | -5.46% |
| CCCC(C(=O)NCc1ccco1)N(C(=O)CNS(=O)(=O)c1ccccc1)C1CCCC1 (stereo not given) | 10.1% |
| COc1ccc(OC)c(S(=O)(=O)N(C)CC(=O)N2CCN(c3ccccc3)CC2)c1 | -0.18% |
| COc1ccc(-c2ccnc(SCC(=O)N3CCOCC3)n2)cc1 | 11.9% |
| COCc1cc(C)nc(SCC(=O)Nc2cccc(C)c2)c1C#N | 10.9% |
| COc1ccc(N2CCN(CCNC(=O)CCN3C(=O)COc4ccccc43)CC2)cc1 | 104% (active) |
| N#CNC1=NCN(CCc2ccccc2)CN1 | 17.9% |
| Cc1ccc(C2(c3ccc(C)cc3)NC(=O)N(Cc3c(C)noc3C)C2=O)cc1 | 13.3% |
| Cc1nnc(NC(=O)CSc2nccn2-c2cccc(C)c2C)s1 | 3.56% |
| CCOC(=O)C1=C(C)NC(=O)N(C(C)=O)C1c1ccc(Cl)cc1 (stereo not given) | 12.8% |
| CCCc1cc(=O)[nH]c(SCC(=O)OCc2ccccc2)n1 | -7.39% |
| Clc1ccccc1CSc1nnc(-c2ccco2)c(-c2ccco2)n1 | 49.7% (active) |
| C=CCN1C(=O)C(O)(CC(=O)c2ccc(Cl)cc2)c2ccccc21 (stereo not given) | 0.03% |
| Cc1c(C)c2cc3c4c(oc3c(C)c2oc1=O)CCCC4 | 2.98% |
| C=CCn1c(=N)n(CC(O)COc2ccc(OC)cc2)c2ccccc21 (stereo not given) | 0.78% |
| O=c1cc(O)nc(SCc2ccccc2Cl)[nH]1 | -2.97% |
| O=C(CCN1C(=O)COc2ccccc21)NCCCN1CCN(c2ccc(F)cc2)CC1 | 5.08% |
| CC(NC(=O)Nc1ccccc1)c1ccccc1 (stereo not given) | 1.63% |
| Cc1ccc(OCC(O)CN2CCN(CC(O)COc3ccc(C)cc3Cl)CC2)c(Cl)c1 (stereo not given) | 24.6% |
| Cc1cccc(OCc2nnc(SCc3nc4cc(C(F)(F)F)ccc4c(=O)[nH]3)o2)c1 | -0.3% |
| CCN(CC(=O)Nc1ccc2c(c1)OCCO2)Cc1cc(=O)oc2cc(C)c(C)cc12 | 0.7% |
| CCCCC(CC)C(=O)Nc1ccc(Cl)cn1 (stereo not given) | 1.2% |
| CC(C)(C)c1cc(CN2CCN(CCC#N)CC2)cc(C(C)(C)C)c1O | 4.94% |
| CCOC(=O)C(CC)Sc1ncnc2c1nnn2-c1ccc(F)cc1 (stereo not given) | 7.22% |
| COc1ccc(NC2CC(=O)N(C)C2=O)cc1 (stereo not given) | 4.64% |

| SMILES | inhibition |
| --- | --- |
| N#Cc1c(NC(=O)CCCN2C(=O)c3ccccc3C2=O)oc(-c2ccccc2)c1-c1ccccc1 | 4.96% |
| Cc1ccc(-c2nnn(CC(=O)N(CCO)C(C(=O)NC(C)(C)C)c3ccncc3)n2)cc1 (stereo not given) | -1.4% |
| O=c1cc(Cn2nnc(-c3ccc(Cl)cc3)n2)nc2sccn12 | 18.2% |
| COc1ccc(Cn2cccc(NC(=O)Nc3ccc(C#N)cc3)c2=O)cc1 | -10.3% |
| Cc1cccn2c(=O)c3cc(C#N)c(=O)n(CCCN4CCOCC4)c3nc12 | -56.6% |
| Cc1ccc(N2C(=O)CC(NCc3ccc4c(c3)OCO4)C2=O)cc1Cl (stereo not given) | -2.37% |
| COC(=O)c1cc(OC)c(OC)cc1NC(=O)C1CCCO1 (stereo not given) | 17.4% |
| COc1ccc(OC)c2c(N)c(C#N)c(C(F)(F)C(F)(F)F)nc12 | -8.11% |
| CSCCC(NS(=O)(=O)/C=C/c1ccccc1)C(=O)N1CCC(C)CC1 (stereo not given) | 7.86% |
| COc1ccc(CN2CN(C(C)C)CSC2=S)cc1 | 17% |
| O=C(NC1CCCC1)c1ccc(Br)s1 | -2.98% |
| N#Cc1c(N)n(CCOC(=O)c2ccc(Cl)cc2)c2nc3ccccc3nc12 | -4.03% |
| COc1ccc2c(c1OC)C(=O)N(c1ncn[nH]1)C2 | 2.08% |
| CC(C)CCNC(=O)CN(C(=O)Cn1nnc(-c2ccc(F)cc2)n1)C1CCCC1 | 12.4% |
| Fc1ccccc1OCCCCn1cncn1 | -6.79% |
| Cc1cc(OCCN2CCCC2)ccc1C(C)C | 3.61% |
| CCOC(=O)c1[nH]c2ccc(C)cc2c1N=C(C)N(C)C | 0.54% |
| NC(=O)c1ccsc1NC(=O)c1ccco1 | 3.89% |
| COC(=O)c1cc(S(=O)(=O)NC2CCN(Cc3ccccc3)CC2)cn1C | -7.14% |
| COc1ccc(C2CC(c3ccccc3)Nc3ncnn32)cc1 (stereo not given) | 20.2% |
| Cc1c(C(=O)N2CC(C)OC(C)C2)sc2nc(-c3ccccc3)cn12 (stereo not given) | 23% |
| COc1cc(-c2nn3c(-c4cccc(C)c4)nnc3s2)cc(OC)c1OC | 0.7% |
| CN1CCN(S(=O)(=O)c2ccc3[nH]cc(C(=O)O)c(=O)c3c2)CC1 | -3.14% |
| N#CC(C(=O)c1ccc(S(=O)(=O)N2CCCCCC2)cc1)c1nc2ccccc2[nH]1 (stereo not given) | -6.58% |
| COC(=O)c1c(NC(=O)c2cccs2)sc2c1CCCC2 | -9.15% |
| CCN(Cc1ccccc1)C(=O)CSc1nc(C)cc2c1C(=O)OC2 | 5.38% |
| CC(C)c1ccc(NS(=O)(=O)c2cn(C)c(=O)n(C)c2=O)cc1 | 12.5% |

| SMILES | inhibition |
| --- | --- |
| O=C(/C(=N\O)n1cncn1)c1ccc(Br)cc1Br | 5.57% |
| COC(=O)C1C(=O)CC(C)(O)C(C(=O)OC)C1c1ccc2c(c1)OCO2 (stereo not given) | 11.2% |
| O=C(NC12CC3CC(CC(C3)C1)C2)N1CCCC(CO)C1 (stereo not given) | 2.74% |
| CCC(C)n1[nH]c(=O)c2c(C)cc(C)nc21 (stereo not given) | 12.4% |
| CC(=O)Oc1cc2c(C(=O)NCCN3CCOCC3)c(C)oc2c2ccccc12 | -9.79% |
| COc1cc(C2C(C#N)=C(C)NC3=C2C(=O)CC(C)(C)C3)ccc1O (stereo not given) | 4.18% |
| Cc1cc(NC(=O)c2cnn3cccnc23)n(-c2ccccc2)n1 | 1.38% |
| CC12COC3(C(=O)Nc4ccc(Cl)cn4)CC1CCC32C (stereo not given) | 11.5% |
| COc1ccc2[nH]c(=O)c(CN(CC3CCCO3)C(=O)Nc3ccccc3)cc2c1 (stereo not given) | -6.3% |
| CCCOc1ccc(CN(CCO)CCO)cc1C(=O)OC | 8.62% |
| CCn1c2c(c3ccc(OC)cc31)CCCC2=O | -5.8% |
| CCOc1cccc(C(=O)Nc2cccnc2)c1 | -6.37% |
| O=C(CCN1C(=O)C2C3C=CC(C3)C2C1=O)Nc1ccccc1F (stereo not given) | -4.07% |
| Cc1ccccc1-c1ccc(Nc2ccc(C(=O)N3CCOCC3)cc2)nn1 | -0.35% |
| CN(CCCC(=O)Nc1nccs1)S(=O)(=O)c1ccc(Cl)cc1 | -4.71% |
| CCN(CC)CCCNC(=O)c1cc(-c2cccc(Cl)c2)on1 | 10.3% |
| CC1(C)CC(=O)C(C=NCc2cccnc2)=C(O)C1 | 3% |
| CCC1CCCCN1CCNS(=O)(=O)c1ccc2c(c1)CCN2C(C)=O (stereo not given) | 12.7% |
| CC(=O)N1CC2(C)CN(C(C)=O)CC(C)(C1)C2=O | -7.32% |
| CCOc1cccc(=O)c2c(C)n(CC3CCCO3)c(C)c12 (stereo not given) | -0.25% |
| CSc1cccc(NC(=O)C2CCCN2S(=O)(=O)c2ccc3c(c2)CCC(=O)N3)c1 (stereo not given) | 7.66% |
| CN(C(=O)c1ccno1)c1nnc(-c2cccnc2)s1 | -4.38% |
| Cc1nnc(SCC(=O)N(C(C)C)C(C)C)nc1C | 6.66% |
| Cc1noc(C)c1C(=O)NC(C)c1ccc2c(c1)OCO2 (stereo not given) | 19.1% |
| CCS(=O)(=O)N1CCN(C(=O)c2cccs2)CC1 | 3.99% |
| OC1CN=C2Sc3ccccc3N2C1 (stereo not given) | -0.84% |
